We go through 13 molecules from PubChem BioAssay (NCI).

SMILES strings stand for the structures. Compounds without any hit were thinned out: in the full panel of roughly 83,000, 20% have a hit.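 Negative percent growth values reflect cell death: -40 means 40% of the cells present at the start died, and -100 means all died.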 Values without a mark were called inactive. Activity calls are given as the source filed them. Rule for the calls: active = growth percent below 10; inactive = the rest.

Test systems include NCI-H23 lung; NCI-H226 lung; NCI-H322M lung; HOP-62 NSCLC; NCI-H460 lung; HOP-92 NSCLC; NCI-H522 lung; A549/ATCC NSCLC; 786-0 renal; COLO 205 colon.
What all share (test): NCI-60 one-dose screen, 48 h (100 = growth as untreated, 0 = no growth, -100 = all killed)
What all share (conditions): 10 µM unless noted

Consider `CCN1CCN(C(=O)[C@@]2(C)CC[C@]3(C)CC[C@]4(C)C(=CC(=O)[C@@H]5[C@@]6(C)CC[C@H](OC7C[C@@H](O)[C@@H](O)C(C)O7)C(C)(C)[C@@H]6CC[C@]54C)[C@@H]3C2)CC1` (stereo not given in full), for which the growth was 45.2% with NCI-H23 lung; 26.3% with NCI-H226 lung; 37% with NCI-H322M lung; 26.9% in the assay on HOP-62 NSCLC; -79.5% (active) with NCI-H460 lung; 0.911% (active) in the assay on HOP-92 NSCLC. In addition, the growth is 38.6% in the assay with NCI-H522 lung, 12.5% in the assay on A549/ATCC NSCLC, -60.5% (active) with 786-0 renal and 106% in the assay on COLO 205 colon.

In the case of `COc1cccc(-c2nn(-c3ccccc3)cc2-c2ccnc(NCCNS(=O)(=O)c3ccccc3)c2)c1`, the growth in the assay on NCI-H23 lung was 39.5%; in the assay on NCI-H226 lung it was 41.2%; in the assay with NCI-H322M lung, 62.8%; with HOP-62 NSCLC it was 58.6%; in the assay with NCI-H460 lung, 28.6%; in the assay on HOP-92 NSCLC, 19.4%. The growth was 9.95% (active) in the assay with NCI-H522 lung, 34.4% in the assay with A549/ATCC NSCLC, 42.7% in the assay on 786-0 renal and 10.6% with COLO 205 colon.

For the molecule `Brc1cnc2[nH]cc(-c3nnc(-c4ccccc4)o3)c2c1`, the growth with NCI-H23 lung is 78.5%; in the assay on NCI-H226 lung, 66.4%; in the assay with NCI-H322M lung, 77.5%; with HOP-62 NSCLC, 85.2%; in the assay with NCI-H460 lung it was 80.9%; in the assay with HOP-92 NSCLC it was 74.7%. The growth was 76.7% in the assay with NCI-H522 lung, 81.2% with A549/ATCC NSCLC, 73.6% with 786-0 renal and 82.9% in the assay on COLO 205 colon.

For the molecule `COc1cc2c(cc1-c1c(C)noc1C)ncc1nc(C3CC3)n([C@H](C)COC(F)F)c12`, the growth with NCI-H23 lung was 65.4%; in the assay on NCI-H226 lung it was 58.1%; with NCI-H322M lung it was 47.8%; in the assay on HOP-62 NSCLC it was 43.4%; with NCI-H460 lung, 60.7%; in the assay on HOP-92 NSCLC it was 37%. For the same molecule, the growth was 27.4% with NCI-H522 lung, 36.1% in the assay on A549/ATCC NSCLC, 51.6% in the assay on 786-0 renal and 25.1% in the assay with COLO 205 colon.

As for `O=C(/C(=C(\C(=O)c1ccccc1)c1ccccc1)c1ccccc1)c1ccccc1`, the growth with NCI-H23 lung is 42%; with NCI-H226 lung, 63.9%; in the assay on NCI-H322M lung, 76%; in the assay with HOP-62 NSCLC, 80.3%; with NCI-H460 lung it was 25.1%; in the assay with HOP-92 NSCLC it was 37.8%. Besides, the growth in the assay with NCI-H522 lung was 43.3%; with A549/ATCC NSCLC, 28.9%; in the assay with 786-0 renal, 69.9%; in the assay with COLO 205 colon it was 53.2%.

Consider `Cc1cc(Cl)nc(N(CCCNc2ccnc3cc(Cl)ccc23)Cc2ccco2)n1`, for which the growth in the assay with NCI-H23 lung is 8.17% (active); in the assay on NCI-H226 lung, 24.1%; in the assay on NCI-H322M lung, 42.8%; with HOP-62 NSCLC, 25.7%; in the assay on NCI-H460 lung it was 16.7%; with HOP-92 NSCLC it was -3.26% (active). Besides, the growth is 13.8% with NCI-H522 lung, 29.2% with A549/ATCC NSCLC, 19.5% in the assay on 786-0 renal and -54.5% (active) with COLO 205 colon.

For the molecule `C[C@H]1[C@H]2C3=CC[C@@H]4[C@@]5(C)C/C(=C/c6ccco6)C(=O)C(C)(C)[C@@H]5CC[C@@]4(C)[C@]3(C)CC[C@@]2(C(=O)N2CCOCC2)CC[C@@H]1C`, the growth in the assay on NCI-H23 lung is 44.2%; with NCI-H226 lung, 83.8%; with NCI-H322M lung, 95.3%; in the assay with HOP-62 NSCLC, 105%; in the assay with NCI-H460 lung, 94.9%; in the assay with HOP-92 NSCLC, 78.4%. Also, the growth in the assay on NCI-H522 lung is 38%; with A549/ATCC NSCLC it was 70.4%; in the assay with 786-0 renal it was 95.5%; in the assay on COLO 205 colon, 94.1%.

Take `COc1cccc(-c2nn(-c3ccccc3)cc2-c2ccnc(NCCCO)c2)c1`: the growth is 51.5% with NCI-H23 lung; 69.2% with NCI-H226 lung; 66% with NCI-H322M lung; 27.1% with HOP-62 NSCLC; 18.4% with NCI-H460 lung; 41.8% with HOP-92 NSCLC. Moreover, the growth in the assay with NCI-H522 lung was 18%; in the assay with A549/ATCC NSCLC, 35.1%; with 786-0 renal, 48.7%; in the assay with COLO 205 colon, 11.2%.

As for `Cn1cc(-c2csc(-c3c[nH]c4ccccc34)n2)c2cccnc21`, the growth was 30.3% in the assay on NCI-H23 lung; 60.3% with NCI-H226 lung; 56.1% in the assay with NCI-H322M lung; 45.5% in the assay on HOP-62 NSCLC; 14.6% in the assay with NCI-H460 lung; 49.5% with HOP-92 NSCLC. Also, the growth in the assay on NCI-H522 lung was 5.06% (active); in the assay with A549/ATCC NSCLC, 40.3%; in the assay with 786-0 renal, 45.7%; in the assay with COLO 205 colon it was 9.57% (active).

Take `CC(=O)N1N=C(c2ccc(C)cc2)CC1c1ccc(Oc2ccc(Br)cc2)cc1` (stereo not given): the growth was 83.1% in the assay with NCI-H23 lung; 90.1% in the assay on NCI-H226 lung; 73.9% with NCI-H322M lung; 83.6% in the assay with HOP-62 NSCLC; 98.4% in the assay on NCI-H460 lung; 89.4% in the assay on HOP-92 NSCLC. Moreover, the growth in the assay with NCI-H522 lung was 83.2%; in the assay with A549/ATCC NSCLC, 81.5%; with 786-0 renal, 80%; in the assay with COLO 205 colon it was 97.7%.

Regarding `Cc1cc2nc3c4cc([N+](=O)[O-])cc([N+](=O)[O-])c4n(CCN(C)C)c3nc2cc1C`, the growth in the assay on NCI-H23 lung was 77.7%; in the assay on NCI-H226 lung, 84.1%; with NCI-H322M lung, 72.2%; in the assay with HOP-62 NSCLC, 64.7%; in the assay on NCI-H460 lung it was 65.4%; with HOP-92 NSCLC, 80.7%. The growth is 70.6% with NCI-H522 lung, 73.5% in the assay with A549/ATCC NSCLC, 80.4% in the assay with 786-0 renal and 71.1% in the assay with COLO 205 colon.

For the molecule `CC(C)/C=C/CC[C@](C)(O)[C@H]1CC[C@]2(C)[C@@H]1CC[C@@H]1[C@@]3(C)C/C(=C/c4cccc(C(F)(F)F)c4)C(=O)C(C)(C)[C@@H]3CC[C@]12C`, the growth was 96.3% in the assay on NCI-H23 lung; 94.9% in the assay on NCI-H226 lung; 105% in the assay with NCI-H322M lung; 103% in the assay on HOP-62 NSCLC; 98.6% with NCI-H460 lung; 92.7% in the assay on HOP-92 NSCLC. Also, the growth in the assay with NCI-H522 lung is 96.2%; in the assay with A549/ATCC NSCLC it was 85%; with 786-0 renal it was 101%; with COLO 205 colon it was 113%.

`CC(C)(C)c1nc(-c2ccc(O)c(O)c2)cs1`: the growth was 68.8% in the assay with NCI-H23 lung; 93.7% in the assay with NCI-H226 lung; 93.2% in the assay with NCI-H322M lung; 66.7% in the assay with HOP-62 NSCLC; 33.1% with NCI-H460 lung; 61.3% with HOP-92 NSCLC. Besides, the growth in the assay with NCI-H522 lung is 21%; with A549/ATCC NSCLC, 55.7%; in the assay with 786-0 renal, 77.5%; with COLO 205 colon, 92.6%.
